The list is not random: actives were taken first. Their share in the collection is about 2.3%.
Akt phos inh: HTS Assay for Inhibitors of Akt Phophorylation: Primary Screen; Neuro2A IGF-stimulated pAkt S473 HTRF, 20 min; hits give low values; activity change, % for hits at 50 µM; hit rate 0.32% among 360,000; in the data active = activity change below about -80%; inconclusive = mostly about -51% to -80%; note: % is set by controls: 0 for no effect and ±100 for the full control effect
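Neuro2A cells (4,500/well, DMEM with 0.5% FBS) were treated with compound at a single 50 µM final concentration, stimulated with 6 nM IGF for 20 min at 37 °C, and lysed. Phospho-Akt Ser473 was read by HTRF as 665/615 ratio ×10^4.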
TDP-43 yeast inh: qHTS of TDP-43 Inhibitors | TDP-43 expressing yeast growth rescue, BacTiter-Glo, 24 h | hit rate 1.8% among 410,000 | AID 652104, 2013 | Potency, µM (top dose mostly 46.1 µM), without a hit: at the top dose growth rescue (activation), usual class: activators; note: potency is the fitted concentration of half-maximal effect; % of control where 0% means no effect; nearly all actives have a fitted effect of over 50% in size
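Growth rescue of TDP-43-toxic yeast measured as ATP luminescence (BacTiter-Glo). Cells grown to mid-log in raffinose, induced in galactose at OD600=0.02, exposed to compound 24 hr at 30 deg C.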
FUS suppressor: qHTS for Suppressors of FUS Proteinopathy: Primary screen using FUS-linked yeast assay; S. cerevisiae FUS-expressing, growth rescue, OD600, 24 h; Potency, µM (highest dose often 76.6 µM), most hits filed as activators; AID 1347120, 2019; hit rate 0.24% among 390,000;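 note: potency is the fitted concentration of half-maximal effect; plate controls were DMSO vehicle for no effect and reference control for full effect; nearly all actives have a fitted effect of over 55% in size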
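Compound concentration series was pinned onto galactose-induced FUS-expressing yeast seeded at OD 0.005. Plates sat 24hr at 30C; absorbance at 600 nm gave growth. DMSO served as background control.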
Abeta yeast res: qHTS for compounds that reverse cellular toxicity of Amyloid beta (A-beta) peptide in yeast: Primary Screen; Potency, µM (doses to about 46.1 µM), usual class: activators; yeast expressing A-beta42, growth rescue, OD600, 48 h; response scale: 0% DMSO, 100% iron-clioquinol control; AID 1347071, 2019; hit rate 0.063% among 410,000; note: potency is the fitted concentration of half-maximal effect; nearly all actives have a fitted effect of over 55% in size
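Growth rescue measured by 600 nm absorbance after 48 h yeast culture at 30 C with compound. Values normalized between DMSO and an equimolar ferric chloride plus clioquinol control.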
aSyn rescue: qHTS of alpha-syn Inhibitors | AID 652106, 2013 | Yeast expressing alpha-synuclein, growth rescue, BacTiter-Glo, 24 h | hit rate 0.14% among 370,000 | Potency, µM (doses to about 46.1 µM), inactives show at the top dose growth rescue (activation), actives largely listed as activators; note: potency is the fitted concentration of half-maximal effect; % of control where 0% means no effect; nearly all actives have a fitted effect of over 65% in size
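Galactose-induced alpha-syn yeast (OD600=0.02, raffinose-pregrown) + pinned cpd, 24 hr, 30 deg C; growth by BacTiter-Glo luminescence. Growth restoration scores as activation.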
Starred values were filed as active, the others as inactive; i = inactive; ? = inconclusive; . = not tested or not shown; [ ] = another dose, or the depositor's remark. Unless noted, calls come from the whole dose curve; as a rule, active = well fitted curve in the direction sought with a large enough effect; inconclusive = small, poorly fitted or top-dose-only effect, or another doubt; inactive = no such curve, though single readings can be large; an effect the other way counts as inactive or inconclusive.

SMILES	Akt phos inh	TDP-43 yeast inh	FUS suppressor	Abeta yeast res	aSyn rescue
O=c1oc2c(CN3CCCC3)c(O)ccc2cc1-c1ccccc1	.	16.9%	i	i	.
COc1ccc(/C(C)=N/NC(=S)NCCc2ccccc2)cc1	i	-18.3%[0.397 µM]	i	12.6µM*	-8.4%
CSc1ccc(S(=O)(=O)Nc2ccc3c4c(cccc24)CC3)cc1	i	14.1%	i	i	12.6µM*
CC1CCc2sc(C(=O)Nc3nnc(SCc4ccc(F)cc4)s3)cc2C1 (centres undefined)	-85.1%*	5.4%	i	i	-5.9%
Cc1cc(NC(=O)COC(=O)C2CC(=O)N(c3ccc(Cl)cc3)C2)no1 (centres undefined)	i	-12.2%	i	i	1.2%
COc1ccc(CNc2nc(-c3ccco3)nn2C(=O)CC(C)C)cc1	.	29.7%	i	i	.
Cc1cccc(OCC(=O)Nc2ccc(Cl)c(-c3nc4ccccc4[nH]3)c2)c1	.	35.5µM*	?	i	.
COc1ccc(CC(=O)Nc2cccc(-c3nnc(-c4ccco4)o3)c2)cc1	i	0.4%	i	i	-10.7%
O=C(Nc1nc(-c2cccs2)cs1)c1ccc(Cl)s1	i	3.55µM*	i	i	-33.7%
CCCCn1c(C2CC(=O)N(c3ccc(OCC)cc3)C2)nc2ccccc21 (centres undefined)	.	16.7%	i	i	.
O=C(Nc1cccc2ccccc12)c1ccco1	i	15.8µM*	i	i	-2.5%
COc1ccc(CN2C(=O)C(NC(=O)c3ccc(C)cc3)(C(F)(F)F)N=C2c2ccccc2)cc1 (centres undefined)	.	9.1%	i	i	.
COC(=O)c1ccc2c(C)c(C(C)(C)O)[nH]c2c1	i	15.1%	i	i	8.2%
CC(C)OC(=O)NCCOC(=O)Nc1cccc(Cl)c1	i	?	i	i	-22.5%
O=C(Cn1c(=O)n(-c2ccccc2Cl)c(=O)c2sc3ccccc3c21)NC1CCCCC1	.	-7.1%	i	i	.
CC(c1ccc2ccccc2c1)c1ccccc1C(=O)O (centres undefined)	i	5.62µM*	i	i	-11.5%
O=C(CSc1cc(Cl)ccc1Cl)Nc1ccc(N2CCOCC2)cc1	i	15.8µM*	i	i	0.1%
Cc1cc(C)cc(NC(=O)c2cc(C)nc3c2c(C)nn3-c2ccccc2)c1	.	3.7%	i	i	-4.6%
CCC(=O)OC1(C)C(=O)C=C2C=C(C3CC3)OC=C2C1=O (centres undefined)	i	?	i	i	-11.5%
CCC(=O)N1CCc2cc(CNS(=O)(=O)c3ccc(C(C)C)cc3)ccc21	.	20µM*	i	i	.
CCN(CC)CCOC(=O)c1ccc(NC(=O)c2cc3c(=O)n(CC)c4ccccc4c3s2)cc1	.	-23.4%	i	i	.
Cc1oc2c(CN3CCCC3)c(O)ccc2c(=O)c1Oc1ccccc1Br	-85.0%*	-10.4%	i	i	1.2%
Cc1ccc(N(Cc2cc(=O)[nH]c3ccccc23)C(=O)c2ccco2)cc1	-119.0%*	12.9%	i	i	5.8%
O=C(Cn1ccn(-c2cccc(Cl)c2)c(=O)c1=O)NCCc1ccccc1	.	12.5%	i	i	.
O=C(C1CCN(S(=O)(=O)c2ccccc2F)CC1)N1CCc2ccccc21	i	12.6µM*	i	i	14.9%
SMILES	Akt phos inh	TDP-43 yeast inh	FUS suppressor	Abeta yeast res	aSyn rescue
O=C(O)c1ccc2c(c1)C(=O)/C(=C\c1ccco1)C2=O	i	12.8%	i	i	0.4%
COc1ccc(NC(=O)c2cn(-c3ccccc3)nc2-c2cc3ccccc3o2)cc1	i	4.3%	i	i	6.3%
CCN(CC)C(=S)SCC(=O)c1ccc(F)cc1	i	?	i	i	-0.4%
COc1ccc(-c2ccc(C(=O)NCC3CC3)c3occc23)c(C)c1	i	22.4µM*	i	i	-8.2%
Cc1ccc(Cc2c(-c3ccco3)nc3c4ccccc4ccn23)cc1	i	0.0%	i	i	12.6µM*
c1ccc(CSc2nnc(-c3cccs3)n2Cc2ccco2)cc1	i	17.8µM*	i	i	12.8%
O=C(CCCCCn1c(=O)c2sccc2n(Cc2ccc(Cl)cc2)c1=O)NCc1ccc2c(c1)OCO2	.	19.1%	i	i	.
O=C(COc1ccccc1)Nc1nc(-c2ccncc2)cs1	i	17.8%	i	i	-10.6%
CCCOc1ccc(C(=O)N2CCCc3ccccc32)cc1	.	11.2µM*	i	i	.
COc1ccc(OC)c(/C=C/c2cc3ccccc3c[n+]2C)c1	.	.	.	.	-1.8%
COc1cc(OC)cc(C(=O)N2CCCc3ccccc32)c1	i	4.1%	i	i	9.6%
COCCNC(=O)c1c(N)n(CCC2=CCCCC2)c2nc3ccccc3nc12	i	?	39.8µM*	i	-51.7%
COc1ccc2c(c1)OC[C@H]1[C@H]2N2C(=O)c3cc(Cl)ccc3NC(=O)[C@@]2(C)[C@H]1c1ccccc1	i	4.47µM*	i	i	23.0%
Nc1c(S(=O)(=O)c2ccccc2)nnn1-c1ccccc1	i	-2.8%	i	i	7.2%
CN1CCSc2ccc(C(=O)NCc3cccc(Br)c3)cc21	i	15.8µM*	i	i	4.8%
COc1ccc2c(c1)OC[C@H]1[C@H]2N2C(=O)c3ccc(C)cc3NC(=O)[C@@]2(C)[C@H]1c1ccccc1	i	0.5%	?	i	-1.3%
COC(=O)c1cc(NS(=O)(=O)c2ccc(N3CCCCC3)c([N+](=O)[O-])c2)cc(C(=O)OC)c1	-98.4%*	-25.3%	i	i	-3.6%
Cc1ccc(CNC(=O)CSc2c3c(nc4cc(Cl)ccc24)CCCC3)o1	-102.6%*	15.8µM*	?	i	-12.7%
Cc1cc(C)c(NC(=O)Cn2nnc(-c3nc(-c4ccncc4)no3)c2N)c(C)c1	.	12.8%	i	i	.
COc1cc(/C=N/N2CCOCC2)ccc1OCc1ccc(Cl)cc1	i	11.2µM*	i	i	-1.0%

From PubChem
